The source of these data is PubChem BioAssay AID687014 (The Scripps Research Institute Molecular Screening Center, 2013).

Among all 370,000 compounds or so, about 6,800 (1.8%) were called active.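 The calls were made as follows: active = activation above a cutoff set at the mean of all screened compounds plus 3 SD (cut at about 10% in these data); inactive = the rest.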 For the sample, actives were picked, then their nearest neighbours and some compounds at random.

This test relates to Nuclear hormone receptor DAF-12 (Heterodera glycines), GAL4 fusion. Nature of the test: H. glycines DAF-12 receptor agonists, primary screen, cell-based, luminescence, HEK293, GAL4 fusion, UAS-luciferase (AID 687014).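 Also: 0% = DMSO wells and 100% = sodium butyrate wells.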 As to conditions: HEK293 GAL4-hgDAF12 UAS-luciferase reporter, agonist luminescence; at 6.8 µM; hits give high values; normalized to butyrate control.
Consider `Cc1ccc2nc(-c3ccc(CN4CCC(n5cc(-c6ccccc6)[nH]c5=O)CC4)cc3)c(-c3ccccc3)nc2c1`, for which the activation was 0.94% (inactive).

For the molecule `CC(=O)c1ccc(NC(=O)c2cc(-c3cccs3)on2)cc1`, the activation was 1.57% (inactive). To `Cc1ccc(-n2nc3cc(C)c(NC(=O)c4cccnc4)cc3n2)cc1` belongs 3.33% (inactive). The value for `c1cnc(N2CCN(c3ccc4ccccc4n3)CC2)nc1` was 13.8% (active); that for `c1csc(-c2nnc(SCc3nc4ccccc4[nH]3)o2)c1` was -0.48% (inactive); that for `O=c1c2c(nc3cc(-c4cccc(Cl)c4)[nH]n13)CCCC2` was 18.1% (active).

For `O=C(NCc1ccccc1)[C@H]1CCCN1C(=O)[C@H]1CCCN1C(=O)N1CCOCC1`, the activation was -0.79% (inactive). In the case of `O=C1C(C=NCC2CCCO2)=C(O)c2ccccc21` (stereo not drawn), the activation was 13.2% (active). The value for `CCCCNC(=O)C[C@H]1C[C@@]2(C(=O)OC)C(=C[C@H](COCc3ccccc3)O[C@@H]2C)N(Cc2ccc(Cl)cc2Cl)C1=O` was 0.35% (inactive). For the molecule `O=C(N[C@H](C(=O)N1CCC[C@H]1C(=O)NCCc1ccccc1Cl)c1ccccc1)c1ccccc1`, the activation is -3.35% (inactive). The value for `Cc1ccc(NC(=O)Nc2cc(C)nn2-c2ccccc2)cc1` was 0.6% (inactive); that for `O=C(CN1CCc2cc3c(cc2C1)OCCCO3)Nc1ccccc1` was -3.88% (inactive); that for `O=C(CCS(=O)(=O)c1ccccc1)Nc1ccc(Cl)c(Cl)c1` was 5% (inactive).

In the case of `CCc1ccc(NC2Nc3cc(C)nn3S2)cc1` (stereo not drawn), the activation was 19.2% (active). To `COC(=O)C[C@@H]1CC[C@@H]2[C@@H](COc3ccc(NC(=O)Nc4ccc(F)c(F)c4)cc3C(=O)N2C)O1` belongs 0.28% (inactive); to `CC(c1c[nH]c2ccccc12)c1c(-c2ccccc2)n(C)c2ccccc12` (stereo not drawn), 0.36% (inactive). The value for `Cc1nc2nc[nH]n2c(=O)c1C/C=C/c1ccccc1` was -0.77% (inactive); that for `CC(c1ccc(N)cc1)c1cn(C)c2ccccc12` (stereo not drawn) was -1.36% (inactive). The value for `CC(C)N1CCCCC(NC(=O)C(C)(C)C)C1=O` (stereo not drawn) was 0.58% (inactive); that for `Oc1cccc2cc(-c3ccncc3)cnc12` was 15.1% (active).

In the case of `COc1ccc(/C=N/Nc2ncnc3sc4c(c23)CCCC4)cc1O`, the activation is 5.98% (inactive). To `COc1ccccc1/C=N/N1CCN(Cc2ccccc2Cl)CC1` belongs 3.82% (inactive); to `Cc1cccc(OCC(=O)Nc2ccccc2F)c1`, 11.4% (active); to `COC(=O)C1CN(Cc2cn(Cc3ccc(F)cc3)nn2)CCS(=O)(=O)N1Cc1ccc(Cl)cc1` (stereo not drawn), -1.71% (inactive). To `Clc1ccccc1-c1cc(COc2ccc3ccccc3c2)no1` belongs 0% (inactive). The value for `CCOC(=O)C1CCN(C(=O)c2ccccc2N(C)S(=O)(=O)c2ccccc2)CC1` was 0.69% (inactive).

Turning to `C/C(=N\Nc1ccc(S(N)(=O)=O)cc1[N+](=O)[O-])c1cccs1`, the activation is -0.57% (inactive). Regarding `CCOc1ccc(NC(=O)N(CCC(C)C)C(C)c2ccco2)cc1` (stereo not drawn), the activation is -1.26% (inactive). Consider `O=C(NCC1CC1)c1onc(CSc2ccccc2)c1C(=O)NCC1CC1`, for which the activation was 1.09% (inactive). To `C/C=C/c1ccc(OCCOc2ccc(C=O)cc2OC)c(OC)c1` belongs 1.06% (inactive); to `NC(=O)C1(Nc2ccc(-c3ccccc3)cc2)CCCC1`, 0.26% (inactive).

For `Cc1ccc(NC(=O)c2sccc2C)cc1[N+](=O)[O-]`, the activation is 14.2% (active). To `COCCN(C(=S)Nc1ccccc1OC)C1CCN(C(C)C)CC1` belongs -3% (inactive); to `COC(=O)[C@]1(C#N)CC(=O)N(CC2CCCCC2)[C@@H]1c1ccccc1`, 1.35% (inactive). To `COc1cccc(-c2cc(CNC(=O)[C@@H](Cc3ccccc3)NC(=O)[C@H]3O[C@@H](n4cnc(C(N)=O)n4)[C@H](O)[C@@H]3O)no2)c1` belongs 3.48% (inactive); to `Cn1c(=NC(=O)c2ccco2)sc2cccc(F)c21`, 20.1% (active); to `CN(CC(=O)Nc1ccc(Cl)cc1)CC(=O)Nc1cccc2ccccc12`, 0.52% (inactive). For the molecule `CC(=O)Nc1cccc(-c2csc(Nc3cccc(C)n3)n2)c1`, the activation was 16.6% (active). The value for `CC(C)Oc1ccc(C(=O)NCC(=O)Nc2ccc3c(c2)CCC3)cc1` was 2.22% (inactive). Turning to `COc1cc(NC(=O)CN(C)S(=O)(=O)c2ccc3nc(C)sc3c2)cc(OC)c1`, the activation was -1.83% (inactive). The value for `CC(=O)c1ccccc1NC(=O)COC(=O)C1COc2ccccc2O1` (stereo not drawn) was 24.1% (active); that for `CC(C)CNc1cccc2c1S(=O)(=O)N[C@H](C)CO2` was -0.06% (inactive). The value for `NC(=O)c1c(NC(=O)CSc2nnc(-c3ccco3)n2N)sc2c1CCCC2` was 0.59% (inactive). The value for `O=C(c1ccco1)N1CCN(C(=O)c2cc(-c3ccccc3F)no2)CC1` was 0.91% (inactive); that for `O=C(Nc1ccccc1)Nc1nc2ccccc2s1` was 26.4% (active); that for `CC(=O)N1C(C)c2ccccc2C(C)(C)CC12CCCCC2` (stereo not drawn) was -2.75% (inactive).

For `Cc1cc(C)c(C#N)c(SCC(=O)Nc2ccccc2)n1`, the activation is 11.8% (active). To `CC(=O)N1Cc2ccccc2CC1C(=O)O` (stereo not drawn) belongs 2.94% (inactive); to `COc1ccc(-n2c(SCC(=O)Nc3ccc4c(c3)OCCO4)nnc2-c2ccc(Cl)cc2)cc1`, -1.31% (inactive); to `C/C(=N\NC(=O)c1ccoc1C)c1ccccc1O`, 11.5% (active). To `O=C(CSc1nc2ccccc2o1)N/N=C/c1ccccc1C(=O)O` belongs 1.68% (inactive); to `COC(=O)Cc1nnn2c1[C@H](C)[C@H](c1ccccc1Br)OCC2`, -0.72% (inactive); to `O=C(NCc1cccs1)C1CCCN(S(=O)(=O)c2ccc([N+](=O)[O-])cc2)C1` (stereo not drawn), -1.45% (inactive). The value for `COc1ccc(C(=O)Nc2sc(C)c(C)c2CN2CCOCC2)cc1` was 11.8% (active).

As for `CCS(=O)(=O)c1ccc2oc(SCC(=O)N3c4ccccc4CC3C)nc2c1` (stereo not drawn), the activation was -2.27% (inactive).

As for `COc1ccc(C(=O)Nc2ccc(F)cc2F)cc1`, the activation is 10.5% (active). With `Cc1cc(N=Nc2ccc3ccccc3c2)ccc1O`, the activation is 15.6% (active). The value for `COc1ccc(C(=O)OCCN(C)C2CN(Cc3cn(Cc4cccc(C)c4)nn3)S(=O)(=O)C2)cc1OC` (stereo not drawn) was 0.81% (inactive); that for `COc1ccc(C(C)(NC(C)=O)c2nc(-c3ccc(S(C)(=O)=O)cc3)cs2)cc1` (stereo not drawn) was -0.04% (inactive).

Consider `CN(C)S(=O)(=O)c1ccc2oc(SCC(=O)Nc3ccccc3F)nc2c1`, for which the activation was 15.5% (active). The value for `CCCCNc1cccc2c1S(=O)(=O)N[C@@H](C)CO2` was 0.24% (inactive); that for `COC(=O)c1ccc(/C=C/c2c(-c3ccc(OC)cc3)sc3ccccc23)cc1` was 0.64% (inactive); that for `CC(C)(C)c1ccc(S(=O)(=O)NCC2CCN(C(=O)C(=O)c3cc4ccccc4o3)CC2)cc1` was -2.12% (inactive).

Regarding `O=C(Nc1ccccc1)Nc1nnc(COc2ccccc2F)s1`, the activation is -2.63% (inactive).

On to `COc1ccc(C(=O)COC(=O)c2nn(C)c(=O)c3ccccc23)c(OC)c1`, for which the activation is -0.75% (inactive). To `Cc1ccc(NC(=O)CC2C(=O)N(Cc3ccccc3)C(=S)N2NC(=O)c2cccc(F)c2)c(C)c1` (stereo not drawn) belongs -3.58% (inactive); to `CCn1c2ccccc2c2cc(CC(N)=O)ccc21`, -1.01% (inactive); to `CS(=O)(=O)N1CCN(c2cccc(Cl)n2)CC1`, -0.95% (inactive). On to `CN(C)/C=C(\C#N)C(=O)c1cccnc1Oc1cccc(F)c1`, for which the activation is -0.67% (inactive). As for `O=C(Nc1ccc2oc(-c3ccccc3F)nc2c1)c1ccco1`, the activation was 14.8% (active). The value for `O=C(CN(CC1CCCO1)C(=O)CNS(=O)(=O)c1ccc(F)cc1)NCc1ccco1` (stereo not drawn) was -0.11% (inactive). The value for `O=C(Cc1ccccc1)Nc1ccc(C(=O)Nc2ccccc2C(=O)O)cc1` was 0.23% (inactive). `O=C(Nc1cccc(Cl)c1Cl)c1ccccc1NC(=O)C1CC=CCC1C(=O)O` (stereo not drawn): the activation is 5.07% (inactive).

On to `O=C(O)c1c(NC(=O)N2CCCC2)sc2c1CCCC2`, for which the activation was 0.58% (inactive).

As to `O=C(NC1CCCCCC1)C1CCN(C(=O)c2ccc(Cl)cc2)CC1`, the activation was -2.28% (inactive).

As for `CC1CCN(C(=S)c2ccc(-c3ccc(Cl)cc3Cl)o2)CC1`, the activation is -2.32% (inactive). The value for `COc1ccc(C(=O)OCCN2CCN(C3CN(Cc4cn(Cc5ccccc5F)nn4)S(=O)(=O)C3)CC2)cc1OC` (stereo not drawn) was -1.46% (inactive).

For the molecule `COc1ccc(S[C@]2(C(=O)N(C)C)CC(=O)N(c3ccc(OC)cc3)[C@@H]2c2ccc(OC)cc2)cc1`, the activation was -1% (inactive). The value for `COC(=O)[C@]12C[C@H](CC(=O)NCc3ccccc3)C(=O)N(Cc3ccccc3)C1=C[C@H](COCc1ccccc1)O[C@@H]2C` was -0.41% (inactive); that for `C=CCNc1cnn(-c2ccc(C)cc2)c(=O)c1Cl` was 12.7% (active). The value for `CS(=O)(=O)N1CCc2cc(C(=O)Nc3ccccc3)ccc21` was 2.16% (inactive). Turning to `C=CCn1cc(C(=O)NCc2ccc(Cl)cc2)c(=O)c2cc(S(=O)(=O)N(CC)CC)ccc21`, the activation is 0.3% (inactive). To `CC(C)CC(=O)N1CCC(O)(CS(=O)(=O)Cc2ccccc2)CC1` belongs -2.29% (inactive); to `O=C(C(NS(=O)(=O)c1cccc2nsnc12)c1ccccc1)N1CCN(c2ccccc2)CC1` (stereo not drawn), 0.47% (inactive); to `CC(C)=CCN1CCN(Cc2ccc(Oc3ncccn3)cc2)CC1CCO` (stereo not drawn), 3.6% (inactive). Turning to `Cc1ccc2nc(-c3ccc(Br)cc3)cn2c1`, the activation is -6.8% (inactive). As to `c1ccc2[nH]c(-c3nc4ccccc4[nH]3)nc2c1`, the activation was 11.8% (active). The value for `CC(C)(C)OC(=O)N[C@H](C(=O)OC(C)(C)C)c1ccc(Br)cc1` was 2.51% (inactive); that for `COc1ccccc1C(=O)NC1CCCCN(C(C)C)C1=O` (stereo not drawn) was 2.92% (inactive); that for `O=C(NCc1ccc(Cl)cc1)C1CCCN(c2nc3ccccc3o2)C1` (stereo not drawn) was -0.62% (inactive). To `CCC(=O)c1c(CC)c2n3c1=CC[C@H]3CC(Br)C=2` (stereo partly drawn) belongs -0.81% (inactive); to `Cc1ccc(NC(=S)NNC(=O)CSc2nnc(SCc3ccccc3Cl)s2)cc1`, 2.13% (inactive); to `COC(=O)[C@]12C[C@H](CC(=O)N3CCN(C(=O)C4CC4)CC3)C(=O)N(Cc3ccc4c(c3)OCO4)C1=C[C@H](C(C)(C)C)O[C@@H]2C`, 0.51% (inactive).
